Data on 48 compounds can be found in PubChem BioAssay AID1851 (National Center for Advancing Translational Sciences (NCATS), 2009).

Hit rate of the full screen: of about 16,000 compounds, about 5,100 (32%) were called active. Another 25% or so got no clear call; they are omitted. Calls follow the shape of the dose curve; as a rule, active = well fitted curve in the direction sought with a large enough effect; inconclusive = small, poorly fitted or top-dose-only effect, or effect the other way; inactive = no such curve, though single readings can be large or run the other way. The list shows a part of the results.

What is called AC50 is the midpoint of the concentration-response curve, whichever way the signal moves.
% is scaled to controls: 0 for no effect and ±100 for the full control effect.

The test deals with Cytochrome P450 3A4 (Homo sapiens) (UniProt P08684). The experiment in a line: Cytochrome panel assay with activity outcomes. The settings on record: recombinant CYP, pro-luciferin dealkylation, luminescence, p450-cyp3a4; series mostly up to 57.1 µM; activity, negative = inhibition: at the top concentration.
Cytochrome P450 3A4 (Homo sapiens), sequence (P08684 whole entry, looked up): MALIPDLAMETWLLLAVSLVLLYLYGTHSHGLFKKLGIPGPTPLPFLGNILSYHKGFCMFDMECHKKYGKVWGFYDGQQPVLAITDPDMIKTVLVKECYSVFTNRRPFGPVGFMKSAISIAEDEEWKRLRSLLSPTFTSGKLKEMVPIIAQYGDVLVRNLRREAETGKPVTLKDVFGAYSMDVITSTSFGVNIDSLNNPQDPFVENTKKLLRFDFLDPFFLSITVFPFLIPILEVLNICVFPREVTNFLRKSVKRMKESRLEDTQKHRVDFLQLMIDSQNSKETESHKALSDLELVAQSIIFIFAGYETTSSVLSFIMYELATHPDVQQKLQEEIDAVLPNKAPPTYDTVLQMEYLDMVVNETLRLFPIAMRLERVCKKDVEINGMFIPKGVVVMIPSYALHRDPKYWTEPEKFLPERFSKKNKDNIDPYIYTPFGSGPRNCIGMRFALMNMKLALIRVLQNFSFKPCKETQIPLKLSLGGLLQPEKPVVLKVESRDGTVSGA
As to `CC[n+]1c(P(=O)([O-])c2ccccc2)[nH]c2ccccc21`, the “activity, negative = inhibition” value is -3.39% [at 2.29 µM] (inactive).

As for `Cc1cnc(CNc2nc(-c3cccnc3)nc3ccccc23)cn1`, the AC50 is 3.98 µM (active).

On to `Cc1cc(NCCO)c2ccccc2n1`, for which the “activity, negative = inhibition” value was -18.2% (inactive).

Turning to `CCC(C)NC(=O)NC(=O)N(C1CCCCC1)S(C)(=O)=O` (stereo not drawn), the “activity, negative = inhibition” value was 4.9% (inactive).

For `CCn1ccc(C(=O)NC2=C(C#N)CCC2)n1`, the “activity, negative = inhibition” value was -14.8% (inactive).

In the case of `O=Nc1c(-c2c(O)[nH]c3ccccc23)[nH]c2ccccc12`, the AC50 was 7.94 µM (active).

Regarding `O=C(NC1CCCC1)C(c1ccsc1)N(Cc1ccccc1)C(=O)Cc1cccs1` (stereo not drawn), the AC50 was 2 µM (active).

Consider `CC(C)NC1(C(N)=O)CCN(Cc2ccccc2)CC1`, for which the activity, negative = inhibition was -7.69% [at 11.4 µM] (inactive).

Turning to `COC(=O)c1cnn(C(=O)c2ccccc2Br)c1N`, the “activity, negative = inhibition” value is 9.7% (inactive).

With `CC(=O)N[C@@H](CC(=O)O)C(=O)O`, the activity, negative = inhibition is -13.1% [at 25.6 µM] (inactive).

For the compound `CCOC(=O)c1cn(-c2nc(-c3ccc(Cl)cc3)cs2)c2c(F)c(N3CC(C)OC(C)C3)c(F)cc2c1=O` (stereo not drawn), the “activity, negative = inhibition” value is -1.76% (inactive).

Take `Cn1c(C(N)=O)cnc1Sc1ncc(C(F)(F)F)cc1Cl`: the “activity, negative = inhibition” value is -8.93% (inactive).

On to `CC1CCC(NC(=O)CC(C)(C)Cc2nc3ccccc3c(=O)[nH]2)CC1` (stereo not drawn), for which the “activity, negative = inhibition” value was 13.9% (inactive).

Take `N=C(N)SCc1nc2ccccc2c(=O)n1-c1ccccc1Cl`: the activity, negative = inhibition is -15.4% [at 2.29 µM] (inactive).

Take `CN(C)c1ncc2nc(-c3cccs3)c(=O)n(-c3ccccc3)c2n1`: the “activity, negative = inhibition” value is -3.28% (inactive).

As for `Oc1c(CN2CCOCC2)cc(-c2ccccc2)cc1CN1CCOCC1`, the AC50 was 15.8 µM (active).

In the case of `CCn1c(C)c(C)c2cc(C(=O)Nc3cccc(Cl)c3)ccc21`, the activity, negative = inhibition is 10.3% [at 2.29 µM] (inactive).

For the compound `O=C(c1cc(C(F)(F)F)cc(C(F)(F)F)c1)N1CCC[C@@]2(CCN(Cc3nccs3)C2)C1`, the AC50 is 3.16 µM (active).

Consider `CCOc1cc(CNCCCN2CCOCC2)cc(Br)c1OCC(=O)Nc1cccc(C(F)(F)F)c1`, for which the AC50 is 4.47 µM (active).

Turning to `C(=C1/CCCC2=C1Nc1ncnn1C2c1ccccc1)/c1ccccc1` (stereo not drawn), the “activity, negative = inhibition” value is 30.7% (inactive).

Regarding `CCOC(=O)Cn1nnc2c(sc3nc4c(c(-c5ccc(Cl)cc5)c32)CCC4)c1=O`, the “activity, negative = inhibition” value is 10.9% (inactive).

For `COc1ccc2c(C)cc(N3CCOCC3)nc2c1`, the “activity, negative = inhibition” value is -8.84% (inactive).

For the compound `Cc1ccc(S(=O)(=O)Nc2ccccc2C=O)cc1`, the activity, negative = inhibition is -24.7% [at 11.4 µM] (inactive).

Take `O=C1NC(=S)N/C1=C/c1cccc([N+](=O)[O-])c1O`: the “activity, negative = inhibition” value was -21.1% (inactive).

`CC(=O)Oc1ccc2ccccc2c1C(NC(=O)Cc1ccccc1)c1ccc(Cl)cc1` (stereo not drawn): the AC50 was 8.91 µM (active).

As for `CN(Cc1ccco1)c1ccnc(-c2cccnc2)n1`, the AC50 is 12.6 µM (active).

On to `O=C(O)[C@@H](Cc1c[nH]c2ccccc12)C(=O)NO`, for which the activity, negative = inhibition is -15.9% [at 11.4 µM] (inactive).

As to `c1cncc(CNc2nc(-c3ccc4c(c3)OCO4)nc3ccccc23)c1`, the AC50 was 0.316 µM (active).

Consider `Cc1ccc(C)c(NC(=O)C2(C)CC3c4ccccc4C2c2ccccc23)c1` (stereo not drawn), for which the AC50 was 2.24 µM (active).

For the compound `COc1ccc(-c2cn3c(C)c(C(=O)NCCN4CCOCC4)sc3n2)cc1`, the AC50 was 12.6 µM (active).

On to `C=CCN(CC=C)C(=O)C(=O)c1cc(C)n(-c2ccc([N+](=O)[O-])cc2)c1C`, for which the AC50 was 2.82 µM (active).

Regarding `COc1cccc(-c2nccc(NCc3cccnc3)n2)c1`, the AC50 is 1.26 µM (active).

As for `CCn1c(Cc2ccccc2)nnc1SCC(=O)NC(C)(C)C`, the AC50 is 11.2 µM (active).

With `COc1ccc([N+](=O)[O-])cc1N(CC(O)CN(CC(C)C)CC(C)C)S(=O)(=O)c1ccccc1` (stereo not drawn), the AC50 was 1.12 µM (active).

As to `Cc1ccc(NC(=S)NC(=O)c2c(-c3ccccc3Cl)noc2C)cc1`, the AC50 is 14.1 µM (active).

For the compound `NC(=O)NCc1ccc(Cl)cc1`, the activity, negative = inhibition is 4.51% [at 11.4 µM] (inactive).

For `C/C(=N\N1CCN(C2c3ccccc3-c3ccccc32)CC1)c1ccncc1`, the AC50 was 1 µM (active).

Regarding `Cc1onc(-c2c(Cl)cccc2Cl)c1C(=O)N1CCc2ccccc2C1`, the AC50 was 3.98 µM (active).

Regarding `CCSC[C@@H](N)C(=O)O`, the activity, negative = inhibition was -3.53% [at 11.4 µM] (inactive).

Turning to `C/C(N)=C(/C#N)C(=O)CSc1nnc(COc2cc(C)ccc2C)o1`, the AC50 is 3.55 µM (active).

In the case of `CCOC(=O)c1c(C)[nH]c(C)c1C(=O)COC(=O)c1cccc(S(=O)(=O)N(CC)CC)c1`, the AC50 is 0.316 µM (active).

`COc1ccc(CC(=O)O/N=C(\N)Cc2ccc(OC)cc2)cc1`: the AC50 is 10 µM (active).

Take `CCNc1ncc2nc(C)c(=O)n(C[C@H]3CCCO3)c2n1`: the “activity, negative = inhibition” value was -10.9% (inactive).

For the compound `Cc1ccccc1OC/C(O)=C(\C#N)c1nc2ccccc2[nH]1`, the “activity, negative = inhibition” value is -2.48% (inactive).

Consider `O=c1c(C=Nc2ccc(Oc3ccccc3)cc2)c[nH]n1-c1cccc(Cl)n1`, for which the “activity, negative = inhibition” value was -25.6% (inactive).

Consider `CCN1C(=O)[C@@H]2[C@H]3C(=CC[C@@H]2C1=O)C1(OCCCO1)[C@H]1O[C@@H]1[C@H]3O`, for which the activity, negative = inhibition is -21.4% [at 11.4 µM] (inactive).

For the compound `CCCOC(=O)c1ccc(NC(=O)c2cn(CC)c3nc(C)ccc3c2=O)cc1`, the “activity, negative = inhibition” value was -9.88% (inactive).

Take `CC(=O)NC1=NC(=O)C(C)S1` (stereo not drawn): the activity, negative = inhibition was -3.3% [at 2.29 µM] (inactive).
